Experiment in all cases: DAPPL (digital affinity profiling via proximity ligation, sequencing); 10 mM Tris-HCl pH 7.5, 50 mM NaCl, 1 mM DTT, 4% glycerol, room temperature, 30 min; GST-TFs on glutathione beads, 16-mer random dsDNA library, 0.1% formaldehyde crosslink after washing; high values mean tight binding
Details in all cases: protein: recombinant; tags: N-terminal GST; dsDNA, one strand shown

Assay [1] deals with ELF1 (Homo sapiens, UniProt P32519 1-619). In outline: (§1)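 Sequencing on an Illumina NextSeq500 followed washing, crosslinking with 0.1% formaldehyde, proximity ligation (BsaI/T4 ligase, 1 h, 37 °C) and PCR amplification of pools that had been incubated for 30 min at room temperature with 200 nmole of a random double-stranded 16-mer DNA library in Tris/NaCl/DTT/glycerol buffer. Each pool held DNA-barcoded human transcription factors, expressed in yeast as GST fusions and captured on glutathione beads, plus a tag-only sample. Binding signal is a hexamer's read frequency for a factor divided by its frequency in the tag-only sample.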
Sequence of ELF1 (P32519 whole entry, the tested form may be a part): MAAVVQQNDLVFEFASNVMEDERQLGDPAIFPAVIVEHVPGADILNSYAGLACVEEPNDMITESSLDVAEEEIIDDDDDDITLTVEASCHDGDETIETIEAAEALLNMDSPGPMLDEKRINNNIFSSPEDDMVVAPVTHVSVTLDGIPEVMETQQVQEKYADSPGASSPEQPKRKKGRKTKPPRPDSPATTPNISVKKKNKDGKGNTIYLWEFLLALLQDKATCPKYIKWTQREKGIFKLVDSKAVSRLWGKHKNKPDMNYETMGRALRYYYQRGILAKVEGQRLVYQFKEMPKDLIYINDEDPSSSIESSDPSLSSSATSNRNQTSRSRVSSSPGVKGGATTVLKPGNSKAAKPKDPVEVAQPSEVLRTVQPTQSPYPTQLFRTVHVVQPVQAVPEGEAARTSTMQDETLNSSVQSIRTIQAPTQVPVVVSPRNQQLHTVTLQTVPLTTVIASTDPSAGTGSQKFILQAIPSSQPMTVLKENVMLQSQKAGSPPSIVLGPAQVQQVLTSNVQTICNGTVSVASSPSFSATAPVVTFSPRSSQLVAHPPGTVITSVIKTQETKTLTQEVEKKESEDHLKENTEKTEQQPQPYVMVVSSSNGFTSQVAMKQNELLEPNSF

The target of assay [2] is T1, EHF (Homo sapiens, UniProt Q9NZC4 1-300).
T1 sequence: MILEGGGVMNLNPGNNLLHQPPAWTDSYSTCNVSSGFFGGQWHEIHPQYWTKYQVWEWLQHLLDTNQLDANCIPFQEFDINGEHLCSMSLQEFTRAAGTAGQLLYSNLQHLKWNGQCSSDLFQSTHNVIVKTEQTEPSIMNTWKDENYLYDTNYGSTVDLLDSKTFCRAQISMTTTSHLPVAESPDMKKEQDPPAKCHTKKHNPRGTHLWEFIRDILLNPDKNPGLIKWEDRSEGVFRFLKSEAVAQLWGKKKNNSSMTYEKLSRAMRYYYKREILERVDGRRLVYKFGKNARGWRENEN
In outline:
as §1

Assay [3] deals with T2, ELK3 (Homo sapiens, UniProt P41970 1-407).
T2 sequence: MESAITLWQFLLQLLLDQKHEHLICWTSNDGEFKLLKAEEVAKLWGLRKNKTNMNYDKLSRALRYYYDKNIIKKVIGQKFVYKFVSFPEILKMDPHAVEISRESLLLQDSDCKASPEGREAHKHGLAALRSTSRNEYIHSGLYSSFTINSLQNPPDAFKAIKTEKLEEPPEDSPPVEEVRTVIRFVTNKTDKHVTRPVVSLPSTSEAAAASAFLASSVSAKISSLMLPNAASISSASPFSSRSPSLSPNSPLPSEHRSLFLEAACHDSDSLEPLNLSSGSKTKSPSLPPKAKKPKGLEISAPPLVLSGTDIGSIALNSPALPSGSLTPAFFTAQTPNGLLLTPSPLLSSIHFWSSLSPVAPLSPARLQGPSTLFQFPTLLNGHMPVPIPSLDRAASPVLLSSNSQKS
In outline: as §1

Assay [4] deals with T3, SPIC (Homo sapiens, UniProt Q8N5J4 1-248).
T3 sequence: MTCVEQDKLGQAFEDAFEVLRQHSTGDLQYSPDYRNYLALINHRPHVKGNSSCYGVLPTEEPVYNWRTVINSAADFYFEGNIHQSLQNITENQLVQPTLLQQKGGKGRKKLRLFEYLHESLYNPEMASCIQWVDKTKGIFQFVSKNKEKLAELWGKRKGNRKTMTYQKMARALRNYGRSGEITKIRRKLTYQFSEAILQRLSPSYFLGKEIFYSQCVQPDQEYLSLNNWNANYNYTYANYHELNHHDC
The method, boiled down:
as §1

Assay [5] concerns the target ELF4 (Homo sapiens, UniProt Q99607 1-663). The method, boiled down: as §1
In assay [6] the target is T4, ELK4 (Homo sapiens, UniProt P28324-2 1-405).
T4 sequence: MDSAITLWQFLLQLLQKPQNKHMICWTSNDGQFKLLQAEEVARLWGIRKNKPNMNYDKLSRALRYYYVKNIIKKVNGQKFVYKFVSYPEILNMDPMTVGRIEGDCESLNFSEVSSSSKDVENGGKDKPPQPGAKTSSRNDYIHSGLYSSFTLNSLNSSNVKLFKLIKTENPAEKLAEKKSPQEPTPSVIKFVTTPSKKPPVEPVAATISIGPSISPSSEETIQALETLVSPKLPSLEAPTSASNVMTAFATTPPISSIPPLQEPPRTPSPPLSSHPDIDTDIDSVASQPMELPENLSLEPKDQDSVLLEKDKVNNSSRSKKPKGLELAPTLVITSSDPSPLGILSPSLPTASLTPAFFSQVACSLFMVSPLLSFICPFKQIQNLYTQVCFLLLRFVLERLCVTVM
In outline:
as §1

Assay [7] has as its target T5, ELF3 (Homo sapiens, UniProt P78545 1-371).
T5 sequence: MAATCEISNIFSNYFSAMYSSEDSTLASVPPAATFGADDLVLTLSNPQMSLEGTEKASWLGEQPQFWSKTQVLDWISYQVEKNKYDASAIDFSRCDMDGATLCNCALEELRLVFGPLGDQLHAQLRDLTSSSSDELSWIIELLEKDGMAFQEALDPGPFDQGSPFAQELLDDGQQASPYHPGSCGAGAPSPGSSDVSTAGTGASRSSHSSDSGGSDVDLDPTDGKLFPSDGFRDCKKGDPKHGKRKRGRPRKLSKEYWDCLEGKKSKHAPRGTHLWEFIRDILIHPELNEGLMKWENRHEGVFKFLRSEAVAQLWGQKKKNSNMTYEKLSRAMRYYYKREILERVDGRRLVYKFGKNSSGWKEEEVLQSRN
The method, boiled down: as §1

The target of assay [8] is T6, ERF (Homo sapiens, UniProt P50548 1-548).
T6 sequence: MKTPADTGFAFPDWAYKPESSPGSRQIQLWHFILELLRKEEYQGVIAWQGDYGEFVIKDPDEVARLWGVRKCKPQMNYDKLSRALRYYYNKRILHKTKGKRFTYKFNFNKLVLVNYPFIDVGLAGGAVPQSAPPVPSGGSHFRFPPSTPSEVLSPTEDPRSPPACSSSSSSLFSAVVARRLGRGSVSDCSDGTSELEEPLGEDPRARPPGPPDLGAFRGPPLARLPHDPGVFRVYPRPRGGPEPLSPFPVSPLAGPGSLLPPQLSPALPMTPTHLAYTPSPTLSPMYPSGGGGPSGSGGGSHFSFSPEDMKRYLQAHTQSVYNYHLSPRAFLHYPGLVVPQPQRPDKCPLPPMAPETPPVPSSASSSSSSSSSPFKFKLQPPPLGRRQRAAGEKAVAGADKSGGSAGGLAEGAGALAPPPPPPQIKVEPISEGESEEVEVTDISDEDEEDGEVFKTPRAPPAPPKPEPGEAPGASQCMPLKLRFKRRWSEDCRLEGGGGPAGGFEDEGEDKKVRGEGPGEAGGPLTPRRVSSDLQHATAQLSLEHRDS
In outline: as §1

In assay [9] the target is T7, ETS2 (Homo sapiens, UniProt P15036 1-469).
T7 sequence: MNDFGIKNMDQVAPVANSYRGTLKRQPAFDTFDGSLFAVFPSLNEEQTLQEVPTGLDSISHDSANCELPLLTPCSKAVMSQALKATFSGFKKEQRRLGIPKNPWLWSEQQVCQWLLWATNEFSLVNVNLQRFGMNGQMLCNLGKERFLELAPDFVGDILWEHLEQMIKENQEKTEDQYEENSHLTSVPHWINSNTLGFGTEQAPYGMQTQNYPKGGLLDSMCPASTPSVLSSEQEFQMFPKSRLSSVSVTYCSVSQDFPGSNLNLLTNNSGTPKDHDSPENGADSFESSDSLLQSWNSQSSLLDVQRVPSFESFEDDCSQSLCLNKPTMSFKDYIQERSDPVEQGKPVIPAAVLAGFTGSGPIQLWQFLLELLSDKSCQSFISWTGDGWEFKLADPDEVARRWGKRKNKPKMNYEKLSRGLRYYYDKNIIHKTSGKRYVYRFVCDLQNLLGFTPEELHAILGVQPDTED
In outline: as §1

Assay [10] concerns the target T8, SPDEF (Homo sapiens, UniProt O95238 1-335).
T8 sequence: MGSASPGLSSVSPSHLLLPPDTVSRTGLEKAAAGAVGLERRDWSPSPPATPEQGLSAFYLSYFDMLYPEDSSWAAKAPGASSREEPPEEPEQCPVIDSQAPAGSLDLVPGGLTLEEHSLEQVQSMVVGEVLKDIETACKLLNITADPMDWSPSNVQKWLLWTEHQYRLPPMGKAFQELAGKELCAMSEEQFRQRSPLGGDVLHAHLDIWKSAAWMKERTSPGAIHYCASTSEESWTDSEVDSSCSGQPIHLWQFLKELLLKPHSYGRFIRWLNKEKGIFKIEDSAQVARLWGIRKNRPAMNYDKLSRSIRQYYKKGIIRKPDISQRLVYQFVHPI
In outline:
as §1

In assay [11] the target is ETV6 (Homo sapiens, UniProt P41212 1-452). In outline: as §1
Sequence of ETV6 (P41212 whole entry): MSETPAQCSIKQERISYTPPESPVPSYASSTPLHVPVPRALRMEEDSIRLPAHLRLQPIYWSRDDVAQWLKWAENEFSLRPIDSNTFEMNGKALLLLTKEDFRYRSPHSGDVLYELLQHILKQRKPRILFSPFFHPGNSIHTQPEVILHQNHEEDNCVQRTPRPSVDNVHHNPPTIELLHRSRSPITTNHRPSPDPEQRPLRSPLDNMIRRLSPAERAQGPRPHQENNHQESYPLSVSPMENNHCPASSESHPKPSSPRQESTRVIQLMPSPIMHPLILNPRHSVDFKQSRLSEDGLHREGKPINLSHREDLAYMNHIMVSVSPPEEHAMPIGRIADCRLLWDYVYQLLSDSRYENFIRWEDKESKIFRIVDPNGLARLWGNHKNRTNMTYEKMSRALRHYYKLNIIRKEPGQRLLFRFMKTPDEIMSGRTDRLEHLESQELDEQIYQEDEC
Assay [12] concerns the target T9, ELK1 (Homo sapiens, UniProt P19419 1-428).
T9 sequence: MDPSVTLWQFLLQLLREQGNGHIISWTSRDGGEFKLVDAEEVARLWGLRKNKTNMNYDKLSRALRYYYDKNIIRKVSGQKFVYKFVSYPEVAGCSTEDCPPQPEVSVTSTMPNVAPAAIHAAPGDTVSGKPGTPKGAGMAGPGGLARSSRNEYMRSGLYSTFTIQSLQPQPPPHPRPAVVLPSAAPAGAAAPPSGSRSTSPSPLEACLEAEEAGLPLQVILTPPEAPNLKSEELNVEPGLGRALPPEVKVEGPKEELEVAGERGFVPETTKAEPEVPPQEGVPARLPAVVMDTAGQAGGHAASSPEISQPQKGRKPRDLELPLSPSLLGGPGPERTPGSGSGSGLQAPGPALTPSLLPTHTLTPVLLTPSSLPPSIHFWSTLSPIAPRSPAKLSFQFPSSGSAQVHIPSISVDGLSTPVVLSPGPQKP
The method, boiled down: as §1

The target of assay [13] is T10, GABPA (Homo sapiens, UniProt Q06546 1-454).
T10 sequence: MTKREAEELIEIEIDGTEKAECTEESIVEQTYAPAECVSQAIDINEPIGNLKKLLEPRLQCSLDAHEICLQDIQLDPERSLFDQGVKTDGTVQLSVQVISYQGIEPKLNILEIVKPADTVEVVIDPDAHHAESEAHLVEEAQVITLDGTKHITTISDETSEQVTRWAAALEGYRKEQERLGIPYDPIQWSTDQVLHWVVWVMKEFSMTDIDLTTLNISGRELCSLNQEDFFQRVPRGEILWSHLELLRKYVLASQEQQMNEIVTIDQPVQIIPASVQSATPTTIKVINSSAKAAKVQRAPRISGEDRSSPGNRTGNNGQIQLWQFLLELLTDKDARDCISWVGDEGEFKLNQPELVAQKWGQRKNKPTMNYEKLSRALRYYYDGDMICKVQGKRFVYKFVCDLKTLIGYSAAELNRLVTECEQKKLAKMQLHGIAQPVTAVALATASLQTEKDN
The method, boiled down:
as §1

Assay [14] deals with SPIB (Homo sapiens, UniProt Q01892 1-262). The method, boiled down:
as §1

The target in assay [15] is T11, ETV7 (Homo sapiens, UniProt Q9Y603 1-341).
T11 sequence: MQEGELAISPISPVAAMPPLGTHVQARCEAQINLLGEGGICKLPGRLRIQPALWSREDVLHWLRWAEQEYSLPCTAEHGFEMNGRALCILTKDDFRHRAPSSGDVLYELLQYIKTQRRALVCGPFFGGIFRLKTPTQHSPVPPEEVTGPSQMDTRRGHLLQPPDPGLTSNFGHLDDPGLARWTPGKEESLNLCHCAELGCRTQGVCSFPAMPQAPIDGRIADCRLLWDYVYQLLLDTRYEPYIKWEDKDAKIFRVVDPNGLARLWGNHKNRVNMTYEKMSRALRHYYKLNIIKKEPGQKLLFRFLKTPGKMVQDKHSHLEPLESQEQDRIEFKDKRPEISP
In outline:
as §1

The target in assay [16] is T12, ETV3 (Homo sapiens, UniProt P41162-2 1-143).
T12 sequence: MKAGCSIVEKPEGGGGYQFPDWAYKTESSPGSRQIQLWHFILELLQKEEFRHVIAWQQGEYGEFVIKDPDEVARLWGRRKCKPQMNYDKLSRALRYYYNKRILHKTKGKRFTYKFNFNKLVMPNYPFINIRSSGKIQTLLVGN
In outline: as §1

Sequence of ELF4 (Q99607 whole entry): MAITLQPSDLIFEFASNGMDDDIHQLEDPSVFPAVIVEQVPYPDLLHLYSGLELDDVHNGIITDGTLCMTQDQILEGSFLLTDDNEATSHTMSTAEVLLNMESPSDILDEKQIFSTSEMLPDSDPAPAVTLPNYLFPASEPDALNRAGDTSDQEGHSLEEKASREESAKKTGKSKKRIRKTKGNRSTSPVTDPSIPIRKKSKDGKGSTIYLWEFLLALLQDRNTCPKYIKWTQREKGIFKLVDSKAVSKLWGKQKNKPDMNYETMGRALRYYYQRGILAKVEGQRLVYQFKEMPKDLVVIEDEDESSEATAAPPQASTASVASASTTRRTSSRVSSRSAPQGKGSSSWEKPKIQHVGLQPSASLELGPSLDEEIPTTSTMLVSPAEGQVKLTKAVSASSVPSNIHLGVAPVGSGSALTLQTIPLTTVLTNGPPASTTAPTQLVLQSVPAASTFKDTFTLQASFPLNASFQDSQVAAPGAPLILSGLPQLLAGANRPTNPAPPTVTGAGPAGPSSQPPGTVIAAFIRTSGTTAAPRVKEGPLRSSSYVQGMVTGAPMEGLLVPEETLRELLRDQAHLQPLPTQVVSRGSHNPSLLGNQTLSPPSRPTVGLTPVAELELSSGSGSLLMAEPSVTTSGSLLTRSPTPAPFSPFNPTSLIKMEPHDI
Sequence of SPIB (Q01892 whole entry): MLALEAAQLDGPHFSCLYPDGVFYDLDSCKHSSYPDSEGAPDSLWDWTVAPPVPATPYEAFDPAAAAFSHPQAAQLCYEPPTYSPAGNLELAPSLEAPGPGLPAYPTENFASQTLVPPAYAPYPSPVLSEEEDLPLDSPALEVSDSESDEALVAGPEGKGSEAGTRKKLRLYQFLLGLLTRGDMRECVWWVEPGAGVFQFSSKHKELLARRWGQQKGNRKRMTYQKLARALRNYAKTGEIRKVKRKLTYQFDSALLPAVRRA

Take GATTTA: the binding signal in [1] is 1 fold enrichment (6-mer frequency, TF over GST control); in assay [2], 1.11 fold enrichment (6-mer frequency, TF over GST control); in assay [3], 1.08 fold enrichment (6-mer frequency, TF over GST control); in assay [4], 1.02 fold enrichment (6-mer frequency, TF over GST control); in assay [5], 1.05 fold enrichment (6-mer frequency, TF over GST control); in assay [6], 1.02 fold enrichment (6-mer frequency, TF over GST control). Further, the binding signal in assay [7] was 1.02 fold enrichment (6-mer frequency, TF over GST control); in assay [8], 1.02 fold enrichment (6-mer frequency, TF over GST control); in [9], 1 fold enrichment (6-mer frequency, TF over GST control); in assay [10], 1.08 fold enrichment (6-mer frequency, TF over GST control); in [11], 1.05 fold enrichment (6-mer frequency, TF over GST control).
Take TTAAGA: the binding signal in [12] was 1.05 fold enrichment (6-mer frequency, TF over GST control); in assay [13], 1.09 fold enrichment (6-mer frequency, TF over GST control); in assay [1] it was 1.05 fold enrichment (6-mer frequency, TF over GST control); in [2] it was 1.05 fold enrichment (6-mer frequency, TF over GST control); in assay [14], 1.07 fold enrichment (6-mer frequency, TF over GST control); in assay [3], 1.02 fold enrichment (6-mer frequency, TF over GST control). Further, the binding signal in [4] was 1.12 fold enrichment (6-mer frequency, TF over GST control); in assay [5], 1.05 fold enrichment (6-mer frequency, TF over GST control); in assay [8] it was 1.08 fold enrichment (6-mer frequency, TF over GST control); in [10], 1.06 fold enrichment (6-mer frequency, TF over GST control); in [15], 1.13 fold enrichment (6-mer frequency, TF over GST control); in assay [16], 1.05 fold enrichment (6-mer frequency, TF over GST control). Also, the binding signal in assay [11] is 1.05 fold enrichment (6-mer frequency, TF over GST control).

For the origin of these results see PMC7862700, “An all-to-all approach to the identification of sequence-specific readers for epigenetic DNA modifications on cytosine”.
